# According to PubChem BioAssay AID504385 (National Center for Advancing Translational Sciences (NCATS), 2011):
# Active and inactive are the calls of the source. The rule behind the calls is not given here.
# Target: Lutropin-choriogonadotropic hormone receptor (Homo sapiens) (UniProt P22888)
# Assay: Counterscreen for antagonists of the thyroid stimulating hormone receptor: ELISA activity in a Luteinizing Hormone Receptor cell line
# Conditions: HEK293 LHR cells, LH-induced cAMP ELISA
# Excerpt: TSH is an alpha/beta heterodimeric glycoprotein hormone secreted from the anterior pituitary gland which belongs to the glycoprotein hormone family. The actions of TSH are mediated by a seven-transmembrane receptor, which upon TSH binding couples preferentially to the G-alpha (s) protein (Gs), resulting in activation of adenylate cyclase and increase in cyclic adenosine 3', 5' monophosphate (cAMP). The TSH receptor (THSR) is mainly expressed in thyroid follicular cells and regulates their growth and function. This cell based assay was conducted on a TSHR transfected HEK 293 cell line, measuring cAMP stimulation using antibody-based Homogeneous Time Resolved Fluorescence (HTRF). Our goal is to identify small molecules that will inhibit (antagonize) the thyroid-stimulating hormone receptor (TSHR), a member of the 7 transmembrane-spanning receptor (7TMR) family of cell surface receptors. TSHR-mediated hyperthyroidism is important in thyroid pathology. The development of small molecule antagonists of TSHR may lead to therapeutic approaches for TSHR-mediated hyperthyroidism caused by constitutively activating mutations or stimulating auto-antibodies associated with Graves' disease. Graves' disease is the leading cause of hyperthyroidism and is caused by autoantibodies that stimulate TSHR (TsAbs) causing thyroid growth and unregulated overproduction of thyroid hormones and existing treatments have liabilities (agranulocytosis). In addition, TSHRs are known to be expressed in multiple extrathyroidal tissues including bone, brain, kidney, testis, fat and cells of the immune system but the role of the TSHR in these tissues is not clear. Therefore, TSHR antagonists/inverse agonists could be used as probes of extrathyroidal TSHR function. Finally, TSHR inverse agonists, which are a subclass of antagonists that inhibit agonist-independent (or basal or constitutive) TSHR signaling, could be used to inhibit TSH-independent signaling in patients with recurrent or metastatic thyroid cancer who are receiving thyroid hormone to suppress TSH. In order to confirm specificity of the compounds to the TSHR, a confirmatory assay was conducted on a similar family member, the Luteinizing Hormone Receptor, transfected into a HEK 293 cell line, using an orthogonal detection technology to measure cAMP stimulation: an ELISA based cAMP competition assay using cAMP-Screen Direct System (Applied Biosystems, Foster City, CA)/
# Transiently transfected HEK-EM 293 cells or cells stably expressing LHR were seeded into 96-well plates at a density of 7 x10^4 cells per well in DMEM containing 10% FBS. Cells were cultured for 24 h before incubation for 20 min in HBSS/10 mM HEPES (pH 7.4). To determine the effect of the compound on LH induced LHR activity, cells were incubated for 20 min with the compound in HBSS/HEPES without IBMX and subsequently for 40 min with bovine LH (Sigma) and the compound in HBSS/HEPES supplemented with 1 mM IBMX at 37 C. The levels of cAMP in cells incubated in HBSS/HEPES without IBMX were subtracted in all experiments. After aspiration of the incubation medium, cells were lysed using lysis buffer of the cAMP-Screen Direct system (Applied Biosystems, Foster City, CA). The cAMP content of the cell lysate was determined using the method described in the manufacturer's protocol. The chemiluminescence signal was measured in a VICTOR3 V 1420 multilabel counter (PerkinElmer, Norwalk, CT). The potency (IC50) of the ligands were obtained from dose-response curves by data analysis with GraphPad Prism 4 for Windows.
# Sequence of Lutropin-choriogonadotropic hormone receptor (Homo sapiens) (P22888 whole entry, looked up): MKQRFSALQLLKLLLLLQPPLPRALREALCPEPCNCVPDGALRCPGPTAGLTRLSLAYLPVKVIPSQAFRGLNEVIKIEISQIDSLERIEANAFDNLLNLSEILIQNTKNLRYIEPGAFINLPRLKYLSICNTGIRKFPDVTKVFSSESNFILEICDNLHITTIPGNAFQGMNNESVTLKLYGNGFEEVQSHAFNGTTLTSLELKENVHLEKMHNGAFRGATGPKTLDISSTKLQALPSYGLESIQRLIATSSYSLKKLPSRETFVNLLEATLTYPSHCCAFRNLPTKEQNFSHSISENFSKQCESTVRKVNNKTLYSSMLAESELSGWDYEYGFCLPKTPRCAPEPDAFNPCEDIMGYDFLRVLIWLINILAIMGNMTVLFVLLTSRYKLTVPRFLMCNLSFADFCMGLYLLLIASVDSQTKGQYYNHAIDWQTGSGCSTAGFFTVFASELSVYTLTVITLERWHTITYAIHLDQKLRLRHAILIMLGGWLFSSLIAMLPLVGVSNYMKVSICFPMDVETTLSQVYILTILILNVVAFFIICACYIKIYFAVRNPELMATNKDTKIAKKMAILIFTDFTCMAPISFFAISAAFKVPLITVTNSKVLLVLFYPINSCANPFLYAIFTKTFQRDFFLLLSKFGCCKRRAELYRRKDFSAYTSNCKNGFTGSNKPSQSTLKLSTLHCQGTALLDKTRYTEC
SMILES,outcome,IC50
COc1ccc(C2Nc3ccccc3C(=O)N2Cc2ccco2)cc1CSc1c(C)cccc1C (configuration not stated),inactive,–
COc1ccc(C2Nc3ccccc3C(=O)N2Cc2ccco2)cc1COc1c(C)cccc1C (configuration not stated),–,0.48 µM (active)
COc1ccc(C2Nc3ccccc3C(=O)N2Cc2cccnc2)cc1COc1c(C)cccc1C (configuration not stated),inactive,–
COc1ccc(C2Nc3ccccc3C(=O)N2Cc2ccc(C)o2)cc1COc1c(C)cccc1C (configuration not stated),inactive,–
CCc1cccc(CC)c1OCc1cc(C2Nc3ccccc3C(=O)N2Cc2ccco2)ccc1OC (configuration not stated),inactive,–
COc1ccc(C2Nc3ccccc3C(=O)N2Cc2ccco2)cc1COc1c(C)cc(NC(C)=O)cc1C (configuration not stated),inactive,–
Cc1cccc(C)c1OCc1cccc(C2Nc3ccccc3C(=O)N2Cc2ccco2)c1 (configuration not stated),inactive,–
